Experimental findings from PubChem BioAssay are described below.

Broadly, the inhibition is the drop in the measured response relative to a control, in per cent.

Assay [1] in a line: antimalarial activity against Dd2 strain (AID 2302;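 active means growth inhibition above 50% at the single 2 µM test dose, taken to imply half-maximal potency below 2 µM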;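 further: 0% = DMSO untreated growth and 100% = chloroquine plus artemisinin killed control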). Conditions: P. falciparum Dd2 in RBCs, LDH growth readout, 72 h; at 2 µM; active compounds read high.
Assay [2] can be described thus: human hepatoma cell viability loss – ATP luminescence, cytotoxicity control for P. falciparum antimalarial project, primary screen (AID 2303;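 active means inhibition above 50%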;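 further: 0% = DMSO wells and 100% = digitonin-killed cells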). Particulars: HepG2 viability, 24-48 h, at 10 µM, active compounds read high.
Assay [3] has as its target L-lactate dehydrogenase (Plasmodium falciparum (isolate CDC / Honduras)) (UniProt Q27743). The assay is described as follows: PfLDH activity inhibition – cell lysate, 3D7 strain, counter-screen for P. falciparum growth inhibition project (AID 2304).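 Further: 0% = vehicle and 100% = reference inhibitor.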 Conditions: P. falciparum 3D7 crude extract, LDH APAD/NBT absorbance; at 2 µM; active compounds read high. A general note: Counterscreens check selectivity or assay interference.

Assay [4] can be described thus: inhibition of 3D7 malaria parasite growth – strain 3D7 (AID 2306).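 Further: 0% = DMSO wells and 100% = chloroquine plus artemisinin control wells.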 Conditions: P. falciparum 3D7 erythrocytic growth, LDH absorbance, 72 h; at 2 µM; active compounds read high.
Assay [5] addresses Calcium-dependent protein kinase 1 (Plasmodium falciparum (isolate 3D7)) (UniProt P62344). The experiment in a line: PfCDPK1 kinase inhibitors, biochemical, TCAMS library (AID 1159585; cut-off not given, nearly all actives have IC50 up to about 0.98 µM;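 further: inhibitors leave more ATP so luminescence rises with inhibition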). Conditions: recombinant PfCDPK1, Kinase-Glo ATP depletion luminescence.
The target of assay [6] is Plasmodium falciparum protein kinase 6 (PK6, PF3D7_1337100) (UniProt Q8IDW1). The experiment in a line: PfPK6 kinase inhibitors, biochemical, TCAMS library (AID 1159586). Particulars: recombinant PfPK6, Kinase-Glo ATP depletion luminescence. Background: In Kinase-Glo more light means more ATP remaining.
In assay [7] the target is Protein kinase 7 (PK7), Plasmodium falciparum 3D7 (PF3D7_0213400) (UniProt Q7YTF7). The experiment in a line: inhibition of Plasmodium PK7 catalytic activity – biochemical, TCAMS antimalarial set, Kinase-Glo luminescence (AID 1159587). Conditions: recombinant PfPK7, Kinase-Glo ATP depletion luminescence.
Assay [8] concerns the target Calcium-dependent protein kinase 4 (Plasmodium falciparum (isolate 3D7)) (UniProt Q8IBS5). The assay is described as follows: PfCDPK4 kinase inhibitors, biochemical, TCAMS library (AID 1159588; cut-off not given, nearly all actives have IC50 up to about 0.91 µM). Conditions: recombinant PfCDPK4, Kinase-Glo ATP depletion luminescence.

Values without a mark were called inactive. For part of these data: Potency and affinity values are given separately. The source made the active and inactive calls. Unless noted, how the calls were made is not given here.

Calcium-dependent protein kinase 1 (Plasmodium falciparum (isolate 3D7)), sequence (P62344 whole entry, looked up): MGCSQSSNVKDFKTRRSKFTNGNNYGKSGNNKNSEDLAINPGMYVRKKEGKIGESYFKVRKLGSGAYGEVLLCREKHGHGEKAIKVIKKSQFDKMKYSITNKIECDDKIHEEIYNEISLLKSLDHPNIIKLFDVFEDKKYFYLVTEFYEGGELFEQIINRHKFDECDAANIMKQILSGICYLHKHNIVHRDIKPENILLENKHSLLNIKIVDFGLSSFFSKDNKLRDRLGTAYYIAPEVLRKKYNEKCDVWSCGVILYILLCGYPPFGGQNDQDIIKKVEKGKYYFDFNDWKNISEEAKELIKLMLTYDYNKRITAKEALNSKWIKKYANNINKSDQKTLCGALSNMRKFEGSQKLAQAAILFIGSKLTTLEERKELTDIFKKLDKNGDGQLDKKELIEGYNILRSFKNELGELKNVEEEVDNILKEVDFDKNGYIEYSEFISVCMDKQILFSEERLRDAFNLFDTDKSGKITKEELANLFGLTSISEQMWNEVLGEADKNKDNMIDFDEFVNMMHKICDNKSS
Protein kinase 7 (PK7), Plasmodium falciparum 3D7 (PF3D7_0213400), sequence (Q7YTF7 1-343): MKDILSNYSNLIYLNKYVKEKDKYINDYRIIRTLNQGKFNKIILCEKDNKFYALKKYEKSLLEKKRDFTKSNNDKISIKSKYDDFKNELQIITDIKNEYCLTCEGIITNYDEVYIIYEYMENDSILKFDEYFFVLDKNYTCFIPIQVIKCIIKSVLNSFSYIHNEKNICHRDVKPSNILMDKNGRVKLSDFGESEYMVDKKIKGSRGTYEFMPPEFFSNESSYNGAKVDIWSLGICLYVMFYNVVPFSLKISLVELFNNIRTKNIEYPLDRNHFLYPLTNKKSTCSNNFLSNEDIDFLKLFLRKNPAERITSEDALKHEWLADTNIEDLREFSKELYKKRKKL
Calcium-dependent protein kinase 4 (Plasmodium falciparum (isolate 3D7)), sequence (Q8IBS5 whole entry, looked up): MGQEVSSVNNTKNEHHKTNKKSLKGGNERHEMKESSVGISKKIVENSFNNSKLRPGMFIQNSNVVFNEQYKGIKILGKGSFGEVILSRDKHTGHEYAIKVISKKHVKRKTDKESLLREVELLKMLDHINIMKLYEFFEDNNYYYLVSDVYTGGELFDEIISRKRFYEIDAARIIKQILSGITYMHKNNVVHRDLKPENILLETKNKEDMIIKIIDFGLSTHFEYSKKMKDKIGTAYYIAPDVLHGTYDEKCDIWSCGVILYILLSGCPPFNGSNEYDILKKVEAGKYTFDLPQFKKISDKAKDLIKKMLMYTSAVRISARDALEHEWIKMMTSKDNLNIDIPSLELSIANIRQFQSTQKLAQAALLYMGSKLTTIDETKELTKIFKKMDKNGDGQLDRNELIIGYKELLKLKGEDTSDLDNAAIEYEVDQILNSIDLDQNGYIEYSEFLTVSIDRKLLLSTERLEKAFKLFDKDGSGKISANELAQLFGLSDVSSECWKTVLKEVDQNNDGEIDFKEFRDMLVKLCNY
Plasmodium falciparum protein kinase 6 (PK6, PF3D7_1337100), sequence (Q8IDW1 1-305): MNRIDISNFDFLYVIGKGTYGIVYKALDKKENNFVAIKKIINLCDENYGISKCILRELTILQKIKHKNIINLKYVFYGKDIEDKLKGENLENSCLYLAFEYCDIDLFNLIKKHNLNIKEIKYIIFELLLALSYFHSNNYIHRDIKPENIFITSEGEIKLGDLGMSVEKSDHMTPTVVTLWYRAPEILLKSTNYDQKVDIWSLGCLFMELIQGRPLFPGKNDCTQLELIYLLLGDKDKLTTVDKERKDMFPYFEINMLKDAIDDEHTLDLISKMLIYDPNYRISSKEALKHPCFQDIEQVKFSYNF
L-lactate dehydrogenase (Plasmodium falciparum (isolate CDC / Honduras)), sequence (Q27743 whole entry, looked up): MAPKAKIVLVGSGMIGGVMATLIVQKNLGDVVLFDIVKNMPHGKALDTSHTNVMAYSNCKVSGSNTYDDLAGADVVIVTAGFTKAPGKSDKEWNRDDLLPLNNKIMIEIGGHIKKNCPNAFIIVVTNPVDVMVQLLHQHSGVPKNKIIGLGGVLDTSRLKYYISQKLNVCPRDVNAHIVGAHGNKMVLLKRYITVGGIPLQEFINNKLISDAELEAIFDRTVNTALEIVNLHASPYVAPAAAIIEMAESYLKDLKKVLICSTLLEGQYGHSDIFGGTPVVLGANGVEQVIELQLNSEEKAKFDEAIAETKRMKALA

In the case of `Nc1ncc(OC2CCCCC2)c(N)n1`, the figures for the growth inhibition in assay [1] and in assay [4] were -1% and 94% (active), respectively. Moreover, the inhibition in assay [2] is -4%; in assay [3] it was -1%. Further, the outcome in assay [5], in assay [6], in assay [7] and in assay [8] was inactive.

Consider `Cc1nc(/N=C(\N)NC(=O)NC2CCCCC2)nc2ccccc12`, for which the growth inhibition is 99% (active) in assay [1] and 95% (active) in assay [4]. The inhibition in assay [2] was 21%; in assay [3] it was -2%. The outcome in assay [5], in assay [6], in assay [7] and in assay [8] was inactive.

On to `COC(=O)c1cccc(CNCc2cccc(-c3cccc(-c4nc5ccccc5[nH]4)c3)c2)c1`, for which the growth inhibition in assay [1] is 58% (active); in assay [4], 95% (active). Moreover, the inhibition in assay [2] was 3%; in assay [3] it was -3%. Further, the result in assay [5], in assay [6], in assay [7] and in assay [8] was inactive.

Regarding `CCOc1ccc(-c2nc(NC(=O)CS(=O)(=O)c3ccccc3)sc2C)cc1`, the values for the growth inhibition in assay [1] and in assay [4] were 59% (active) and 100% (active), respectively. For the same compound, the inhibition in assay [2] is 6%; in assay [3] it was 2%. The result in assay [5], in assay [6], in assay [7] and in assay [8] was inactive.

Turning to `CC(=O)CC(=O)N1CCN(c2ccccc2)CC1`, the growth inhibition in assay [1] was -6%; in assay [4] it was 85% (active). In addition, the inhibition in assay [2] is 54% (active); in assay [3], -1%. The result in assay [5], in assay [6], in assay [7] and in assay [8] was inactive.

Regarding `OC[C@H](Nc1nc(C(Oc2ccccc2)c2ccccc2)nc2[nH]ncc12)c1ccccc1` (stereo partly drawn), the growth inhibition in assay [1] was 45%; in assay [4] it was 98% (active). Besides, the inhibition in assay [2] was 0%; in assay [3], -4%. Also, the outcome in assay [5], in assay [6], in assay [7] and in assay [8] was inactive.

Take `COc1ccc(CNCc2cccc(-c3ccc(-c4nc5c(C)cccc5[nH]4)s3)c2)cc1`: the growth inhibition in assay [1] is 65% (active); in assay [4], 103% (active). The inhibition in assay [2] was 24%; in assay [3] it was 7%. Besides, the result in assay [5], in assay [6], in assay [7] and in assay [8] was inactive.

For the compound `CC(C)CN1CCN(c2nc(C#N)c3c(c2C(=S)NC2CCCCC2)CC(C)(C)OC3)CC1`, the growth inhibition in assay [1] was 99% (active); in assay [4], 101% (active). Moreover, the inhibition is -4% in assay [2] and -2% in assay [3]. In addition, the outcome in assay [5], in assay [6], in assay [7] and in assay [8] was inactive.

Take `CNC(=O)c1cnc(Nc2ccc(N3CCN(C)CC3)cc2)nc1Nc1cccc([N+](=O)[O-])c1`: the growth inhibition in assay [1] is 100% (active); in assay [4], 103% (active). Moreover, the inhibition was 31% in assay [2] and -8% in assay [3]. The outcome in assay [5], in assay [6], in assay [7] and in assay [8] was inactive.

In the case of `Cc1ccc(C(=O)Cn2nc(-c3ccc(C)c(S(=O)(=O)N4CCCCC4)c3)ccc2=O)cc1`, the growth inhibition is 76% (active) in assay [1] and 99% (active) in assay [4]. In addition, the inhibition in assay [2] is 6%; in assay [3] it was -5%. In addition, the outcome in assay [5], in assay [6], in assay [7] and in assay [8] was inactive.

`COc1c(C2CCN(CCCCNC(=O)c3ccc(-c4ccc(C(F)(F)F)cc4)c(C(=O)OC(C)C)c3)CC2)ccc2c1CCCC2`: the values for the growth inhibition in assay [1] and in assay [4] were 30% and 90% (active), respectively. Moreover, the values for the inhibition in assay [2] and in assay [3] were 24% and 0%, respectively. The result in assay [5], in assay [6], in assay [7] and in assay [8] was inactive.

For the compound `N#Cc1ccc(N[C@@H](CC2CCCCC2)C(=O)NCc2cc(F)c(F)cc2F)c2ccccc12`, the values for the growth inhibition in assay [1] and in assay [4] were 39% and 94% (active), respectively. Further, the values for the inhibition in assay [2] and in assay [3] were 12% and -3%, respectively. Also, the result in assay [5], in assay [6], in assay [7] and in assay [8] was inactive.

For the compound `Cc1cc(N[C@@H](Cc2ccccc2)C(=O)NCCOc2ccccc2)nc(NCCc2ccc(F)cc2)n1`, the growth inhibition in assay [1] is 86% (active); in assay [4], 99% (active). Moreover, the results for the inhibition in assay [2] and in assay [3] were 5% and 1%, respectively. Further, the outcome in assay [5], in assay [6], in assay [7] and in assay [8] was inactive.

Turning to `O=C(CCc1cnc[nH]1)Nc1ccc(-c2cccc(-c3nc4ccccc4[nH]3)c2)cc1`, the figures for the growth inhibition in assay [1] and in assay [4] were 42% and 101% (active), respectively. Also, the inhibition in assay [2] is 12%; in assay [3] it was 4%. Besides, the result in assay [5], in assay [6], in assay [7] and in assay [8] was inactive.

Regarding `COc1ccc(-c2ccc(NC(=O)c3cccc(Cl)c3)cc2)cc1CN(C)CCN(C)C`, the growth inhibition is 35% in assay [1] and 100% (active) in assay [4]. Moreover, the inhibition in assay [2] is 22%; in assay [3], -3%. Also, the outcome in assay [5], in assay [6], in assay [7] and in assay [8] was inactive.

As for `CC1CC(C)CN(S(=O)(=O)c2cc(C(=O)Nc3cccc([N+](=O)[O-])c3)ccc2Br)C1` (stereo not drawn), the growth inhibition in assay [1] is 68% (active); in assay [4], 101% (active). Moreover, the inhibition in assay [2] was 1%; in assay [3], -5%. For the same compound, the result in assay [5], in assay [6], in assay [7] and in assay [8] was inactive.

As for `CCOC(=O)Cc1nc(N)c(C(=O)OCC)[nH]1`, the growth inhibition in assay [1] was 24%; in assay [4], 94% (active). The inhibition in assay [2] was 2%; in assay [3] it was -1%. The result in assay [5], in assay [6], in assay [7] and in assay [8] was inactive.

`COc1ccc(CC2(c3ccc(F)cc3)N=C(N)N(CCCc3ccc(F)c(F)c3)C2=O)cc1` (stereo not drawn): the growth inhibition in assay [1] and in assay [4] was 98% (active) each time. For the same compound, the values for the inhibition in assay [2] and in assay [3] were 42% and 5%, respectively. Moreover, the outcome in assay [5], in assay [6], in assay [7] and in assay [8] was inactive.

For `CCN(CC)CCN(Cc1ccc(-c2ccc(C(F)(F)F)cc2)cc1)C(=O)Cn1c(CCc2cccc(C#N)c2)nc(=O)c2ccccc21`, the growth inhibition in assay [1] is 47%; in assay [4], 101% (active). The inhibition was 36% in assay [2] and -1% in assay [3]. The outcome in assay [5], in assay [6], in assay [7] and in assay [8] was inactive.

As to `O=C1COC2(CN1C1CCN(Cc3ccc(O)c(Cl)c3)C1)c1ccccc1-c1ccccc12` (stereo not drawn), the growth inhibition was 63% (active) in assay [1] and 93% (active) in assay [4]. In addition, the results for the inhibition in assay [2] and in assay [3] were 5% and 3%, respectively. Moreover, the outcome in assay [5], in assay [6], in assay [7] and in assay [8] was inactive.

In the case of `NC1CCN(Cc2cccc(-c3ccc(-c4nc5ccccc5[nH]4)s3)c2)C1` (stereo not drawn), the growth inhibition is 62% (active) in assay [1] and 100% (active) in assay [4]. For the same compound, the inhibition in assay [2] is 36%; in assay [3], -1%. The outcome in assay [5], in assay [6], in assay [7] and in assay [8] was inactive.
